“And” between values parts separate entries of the source, which are not always exact repeats. Equal entries are not always repeated. The panel holds about 83,000 compounds, 20% with a hit somewhere; the sample as a whole holds those more often.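 Step 1: grow cells in 96-well plates. Step 2: add test compound at a single concentration. Step 3: incubate 48 h. Step 4: record percent growth.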 A number with no mark means an inactive call. The source made the active and inactive calls. The calls were made as follows: active = growth percent below 10; inactive = the rest.
Tested on: NCI-H23 lung
Assay: NCI-60 one-dose screen, 48 h (100 = growth as untreated, 0 = no growth, -100 = all killed)
Conditions: 10 µM unless noted

Compound | growth
ON=C1CCCCCCCC1 | 99.6% and 98%
CCOC(=O)N(O)c1ccc(/C=C/c2ccccc2)cc1 | 75.9% and 51.3%
O=S(=O)(O)c1ccc(N=Nc2ccc(N=Nc3cccc4ccccc34)c(S(=O)(=O)O)c2)cc1 | 91.5%
COc1ccc(-c2nn3c(-c4cc(F)c(Cl)cc4Cl)nnc3s2)cc1 | 54.1%
CCc1c2c(nc3ccc(OCc4ccc(B5OC(C)(C)C(C)(C)O5)cc4)cc13)-c1cc3c(c(=O)n1C2)COC(=O)[C@]3(O)CC | -23.1% (active)
O=C(O)c1ccccc1Cc1ccc(F)c2ccccc12 | 97.5% and 105%
CCCCC1COc2cccc3c2N1C=C/C3=C\C(=O)N(C)c1cccc(Cl)c1 (stereo unspecified) | 97.5%
COc1ccc(/C=C2\COc3ccc(O)c(O)c3C2=O)c(OC)c1OC | 38.6%
CC12OC(CC(O)C1O)n1c3ccccc3c3c4c(c5c6ccccc6n2c5c31)C(=O)N(CCN1CCOCC1)C4=O (stereo unspecified) | -6.63% (active)
COc1ccc(/C=N/C2=C(C#N)C(c3ccccc3)c3c(ccc4ccccc34)O2)cc1 (stereo unspecified) | 36.9%
COc1ccc(-c2cc3cnc4ccccc4c3oc2=O)cc1 | 94.4%
O=C(/C=C/c1ccc(F)cc1)Nc1ncc(Cc2ccc(F)cc2)s1 | 61.5%
COc1cc(/C=C2\CCC/C(=C\c3cc(CN4CCCC4)c(O)c(OC)c3)C2=O)cc(CN2CCCC2)c1O | 38.4%
CN(C)CCCn1c2c(c3ccc(N4CCNCC4)cc3c1=O)C(=O)c1ccccc1-2 | -59.5% (active)
C=CCOc1ccc(/C=C2\SC(=S)N(CCc3ccc(O)cc3)C2=O)cc1 | 104%
CCOC(=O)C1=C(C)N=C2SC=C(c3ccc(F)cc3)N2[C@H]1c1cn(-c2ccccc2)nc1-c1ccc(Cl)cc1 | 102%
COc1ccc(/C=N/NC(=O)CN2CCN(c3cc4c(cc3F)c(=O)c(C(=O)O)cn4C3CC3)CC2)cc1O | 103%
COc1cccc(C2C(C#N)=C(N)Oc3cc(OCCCCCC[P+](c4ccccc4)(c4ccccc4)c4ccccc4)ccc32)c1 (stereo unspecified) | -23.1% (active)
Cc1nn(-c2nc(-c3cc4ccccc4oc3=O)cs2)c(C)c1N=Nc1ccccc1 | 98%

Compound | growth
Cn1cc2c(=O)nc3c(-c4nc5ccccc5[nH]4)n[nH]n3c2n1 | 78.6%
O=C1c2cccc3cccc(c23)C(=O)N1N1C(=O)c2cccc3c(N4CCNCC4)ccc(c23)C1=O | 92.2%
Cc1nc2sc(C(=O)Nc3cccc4ncccc34)c(N)c2cc1C(C)O (stereo unspecified) | 80.4%
CCOC(=O)c1nc2c3ccccc3cnn2c1C(=O)c1ccc(OC)cc1 | 84.4%
O=C1/C(=C/c2ccccc2[N+](=O)[O-])Cc2ccccc21 | 22.6% and 59.2%
COc1cc(/C=C2/C=C(c3ccc(C(C)(C)C)cc3)N(CCc3ccc(S(N)(=O)=O)cc3)C2=O)cc(OC)c1OC | 62.3%
COC(=O)N/N=C/c1c[n+]([O-])c2ccccc2[n+]1[O-] | 98.6%
Cc1nc(-n2[nH]c(=O)ccc2=O)sc1N=Nc1ccccc1 | 103%
CC1(Cc2ccccc2)CC2=C(C(=O)O1)C(c1ccccc1)NC(=O)N2 (stereo unspecified) | 100%
Cc1ccc(/C=C/c2c(C(=O)/C=C/c3ccccc3)c(C)nc3ccccc23)cc1 | 27.5%
CC1=C2[C@@H](CC1)[C@]1(C)O[C@@](C3CC3)(C[C@H]1OC(=O)CO)[C@H]2OC(=O)/C=C/c1ccccc1 | 103%
COc1ccc(S(=O)(=O)Nc2cc(Sc3cccc4cccnc34)c(O)c3ccccc23)cc1 | 23.7%
CCN(CC)CCCN1C(=O)c2c(c(C)c3c(oc4cc(OC)ccc43)c2C)C1=O | 105%
CN1Cn2c(ccc2C(F)(F)F)C(=O)CS1(=O)=O | 108%
O=c1cc(N/N=C/c2ccc(F)cc2)c2cc(Cl)ccc2[nH]1 | 85.3%
Cc1cccc(-c2nnc(SCC(=O)Nc3ncc(Cc4ccccc4)s3)n2N2C(=O)CSC2=S)c1 | 36.7%
COc1ccc(/C(C)=C(\c2ccc(OCCN3CCCCCC3)cc2)c2ccc(OC(=O)C3CCCCC3)cc2)cc1 | -74% (active)
COc1ccc2c(c1)c(C(=O)c1nc(-c3cn(C)c4ccccc34)no1)cn2C | 94.6%
CCOC(=O)c1nnn(Cc2cc(=O)oc3c2ccc2ccccc23)c1C | 102%

Tested on: NCI-H226 lung
Assay: as above
Conditions: 10 µM unless noted

Compound | growth
ON=C1CCCCCCCC1 | 105%
CCOC(=O)N(O)c1ccc(/C=C/c2ccccc2)cc1 | -39.4% (active)
O=S(=O)(O)c1ccc(N=Nc2ccc(N=Nc3cccc4ccccc34)c(S(=O)(=O)O)c2)cc1 | 90.1%
COc1ccc(-c2nn3c(-c4cc(F)c(Cl)cc4Cl)nnc3s2)cc1 | 80%
CCc1c2c(nc3ccc(OCc4ccc(B5OC(C)(C)C(C)(C)O5)cc4)cc13)-c1cc3c(c(=O)n1C2)COC(=O)[C@]3(O)CC | -44% (active)
O=C(O)c1ccccc1Cc1ccc(F)c2ccccc12 | 107%
CCCCC1COc2cccc3c2N1C=C/C3=C\C(=O)N(C)c1cccc(Cl)c1 (stereo unspecified) | 100%
COc1ccc(/C=C2\COc3ccc(O)c(O)c3C2=O)c(OC)c1OC | 63.9%
CC12OC(CC(O)C1O)n1c3ccccc3c3c4c(c5c6ccccc6n2c5c31)C(=O)N(CCN1CCOCC1)C4=O (stereo unspecified) | -35.6% (active)
COc1ccc(/C=N/C2=C(C#N)C(c3ccccc3)c3c(ccc4ccccc34)O2)cc1 (stereo unspecified) | 33.8%
COc1ccc(-c2cc3cnc4ccccc4c3oc2=O)cc1 | 103%
O=C(/C=C/c1ccc(F)cc1)Nc1ncc(Cc2ccc(F)cc2)s1 | 70%
COc1cc(/C=C2\CCC/C(=C\c3cc(CN4CCCC4)c(O)c(OC)c3)C2=O)cc(CN2CCCC2)c1O | 75.1%
CN(C)CCCn1c2c(c3ccc(N4CCNCC4)cc3c1=O)C(=O)c1ccccc1-2 | 14.2%
C=CCOc1ccc(/C=C2\SC(=S)N(CCc3ccc(O)cc3)C2=O)cc1 | 91.6%
CCOC(=O)C1=C(C)N=C2SC=C(c3ccc(F)cc3)N2[C@H]1c1cn(-c2ccccc2)nc1-c1ccc(Cl)cc1 | 96.4%
COc1ccc(/C=N/NC(=O)CN2CCN(c3cc4c(cc3F)c(=O)c(C(=O)O)cn4C3CC3)CC2)cc1O | 112%
COc1cccc(C2C(C#N)=C(N)Oc3cc(OCCCCCC[P+](c4ccccc4)(c4ccccc4)c4ccccc4)ccc32)c1 (stereo unspecified) | 7.81% (active)
Cc1nn(-c2nc(-c3cc4ccccc4oc3=O)cs2)c(C)c1N=Nc1ccccc1 | 105%

Compound | growth
Cn1cc2c(=O)nc3c(-c4nc5ccccc5[nH]4)n[nH]n3c2n1 | 96.4%
O=C1c2cccc3cccc(c23)C(=O)N1N1C(=O)c2cccc3c(N4CCNCC4)ccc(c23)C1=O | 98.6%
Cc1nc2sc(C(=O)Nc3cccc4ncccc34)c(N)c2cc1C(C)O (stereo unspecified) | 85.1%
CCOC(=O)c1nc2c3ccccc3cnn2c1C(=O)c1ccc(OC)cc1 | 81.9%
O=C1/C(=C/c2ccccc2[N+](=O)[O-])Cc2ccccc21 | 19.4%
COc1cc(/C=C2/C=C(c3ccc(C(C)(C)C)cc3)N(CCc3ccc(S(N)(=O)=O)cc3)C2=O)cc(OC)c1OC | 62.7%
COC(=O)N/N=C/c1c[n+]([O-])c2ccccc2[n+]1[O-] | 109%
Cc1nc(-n2[nH]c(=O)ccc2=O)sc1N=Nc1ccccc1 | 85.3%
CC1(Cc2ccccc2)CC2=C(C(=O)O1)C(c1ccccc1)NC(=O)N2 (stereo unspecified) | 101%
Cc1ccc(/C=C/c2c(C(=O)/C=C/c3ccccc3)c(C)nc3ccccc23)cc1 | 43.6%
CC1=C2[C@@H](CC1)[C@]1(C)O[C@@](C3CC3)(C[C@H]1OC(=O)CO)[C@H]2OC(=O)/C=C/c1ccccc1 | 86.7%
COc1ccc(S(=O)(=O)Nc2cc(Sc3cccc4cccnc34)c(O)c3ccccc23)cc1 | 41.2%
CCN(CC)CCCN1C(=O)c2c(c(C)c3c(oc4cc(OC)ccc43)c2C)C1=O | -5.51% (active)
CN1Cn2c(ccc2C(F)(F)F)C(=O)CS1(=O)=O | 111%
O=c1cc(N/N=C/c2ccc(F)cc2)c2cc(Cl)ccc2[nH]1 | 76.1%
Cc1cccc(-c2nnc(SCC(=O)Nc3ncc(Cc4ccccc4)s3)n2N2C(=O)CSC2=S)c1 | 31.5%
COc1ccc(/C(C)=C(\c2ccc(OCCN3CCCCCC3)cc2)c2ccc(OC(=O)C3CCCCC3)cc2)cc1 | -62.4% (active)
COc1ccc2c(c1)c(C(=O)c1nc(-c3cn(C)c4ccccc34)no1)cn2C | 83%
CCOC(=O)c1nnn(Cc2cc(=O)oc3c2ccc2ccccc23)c1C | 105%

Source: PubChem BioAssay (NCI)
